# Results as given in publication PMC4336329 (PLoS ONE, 2015).
# About 2,200 (0.71%) of roughly 310,000 compounds showed an effect of 50% or more. Effects have a minus sign here. For the sample, strong results were picked, then their nearest neighbours and some compounds at random.
# Molecular target: human ether-à-go-go-related gene (hERG) potassium channel (human, UniProt Q12809)
# Assay: primary screen, population patch clamp on CHO cells stably expressing hERG; higher = less effect of the substance
# Chain of human ether-à-go-go-related gene (hERG) potassium channel (Q12809 whole entry, looked up): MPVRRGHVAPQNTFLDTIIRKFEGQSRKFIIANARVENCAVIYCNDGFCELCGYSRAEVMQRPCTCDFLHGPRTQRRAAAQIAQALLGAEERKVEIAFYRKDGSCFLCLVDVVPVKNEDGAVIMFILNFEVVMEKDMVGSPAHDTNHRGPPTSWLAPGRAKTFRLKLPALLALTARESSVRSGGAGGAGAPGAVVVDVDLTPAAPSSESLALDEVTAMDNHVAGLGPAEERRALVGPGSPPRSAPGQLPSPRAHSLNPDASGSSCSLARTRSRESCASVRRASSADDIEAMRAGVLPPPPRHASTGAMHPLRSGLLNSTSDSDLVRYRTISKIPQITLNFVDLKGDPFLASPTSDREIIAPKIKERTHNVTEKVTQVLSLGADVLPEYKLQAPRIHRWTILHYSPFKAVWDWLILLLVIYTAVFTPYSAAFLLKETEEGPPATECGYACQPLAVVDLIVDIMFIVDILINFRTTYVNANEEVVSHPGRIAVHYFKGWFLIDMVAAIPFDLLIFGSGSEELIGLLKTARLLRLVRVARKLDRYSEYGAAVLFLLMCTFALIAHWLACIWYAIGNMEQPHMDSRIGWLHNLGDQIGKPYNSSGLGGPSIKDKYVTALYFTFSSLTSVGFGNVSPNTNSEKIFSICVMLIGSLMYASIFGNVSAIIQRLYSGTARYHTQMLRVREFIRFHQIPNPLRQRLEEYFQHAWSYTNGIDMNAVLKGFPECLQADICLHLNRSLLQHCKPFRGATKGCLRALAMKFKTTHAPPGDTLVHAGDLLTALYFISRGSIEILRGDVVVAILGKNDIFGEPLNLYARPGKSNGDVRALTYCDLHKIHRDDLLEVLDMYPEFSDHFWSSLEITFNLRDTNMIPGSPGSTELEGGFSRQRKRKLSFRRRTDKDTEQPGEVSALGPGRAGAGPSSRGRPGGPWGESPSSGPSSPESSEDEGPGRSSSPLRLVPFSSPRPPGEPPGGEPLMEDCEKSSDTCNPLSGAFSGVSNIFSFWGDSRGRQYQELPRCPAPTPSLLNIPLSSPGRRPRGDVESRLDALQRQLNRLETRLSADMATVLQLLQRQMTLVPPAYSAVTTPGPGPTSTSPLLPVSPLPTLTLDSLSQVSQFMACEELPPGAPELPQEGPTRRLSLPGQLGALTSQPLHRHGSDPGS
row,SMILES,"hERG current change (%, negative = inhibition) at 1uM [%]"
1,O=C(COc1ccccc1)N1CCN(C2CCCC2)CC1.O=C(O)C(=O)O,8.65
2,CCn1c(=N)n(CC(O)c2ccco2)c2ccccc21.Cl (stereo not shown),-7.63
3,COc1ccc(CN2CCN(c3ccccn3)CC2)c(OC)c1C.O=C(O)C(=O)O,5.42
4,CN1CCN(CCN2CCn3c2nc2ccccc23)CC1.Cl,5.64
5,CCCCCC(=O)N1CCN(CCN=CC2=C(O)CC(c3cccs3)CC2=O)CC1 (stereo not shown),-109
6,CCN(CC)CCCNC(=O)c1nn(-c2ccc(OC)cc2OC)c(=O)c2ccccc12,8.97
7,O=C(CN1CCN(CC(=O)Nc2ccccn2)CC1)Nc1ccccn1,-9.95
8,CCN(C(=O)CSc1nc(-c2cccs2)nc2ccccc12)C1CCS(=O)(=O)C1 (stereo not shown),-78.4
9,COc1ccc(N2CCN(C(=O)CSc3ccccc3)CC2)cc1,12.7
10,CC(C(=O)N1CCCC1)N(c1ccccc1)S(C)(=O)=O (stereo not shown),20.3
11,O=C(Cc1ccccc1)N1CCN(S(=O)(=O)c2ccc([N+](=O)[O-])cc2)CC1,-24.6
12,Cc1c(C(=O)N2CCN(CCc3ccccc3)CC2)oc2ccccc12,-36
13,CCc1ccc(/C=C(/C#N)C(N)=S)s1,15
14,Br.CCCCCCCCn1c2c(c(=N)c3c1CCC3)CCCC2,-84.6
15,CN(C)/C=C/C(=O)c1ccccc1F,4.57
16,CCCc1nnc(SCC(=O)Nc2ccc(OC)cc2)n1N,11.1
17,CCOC(=O)C1CCCN(C/C=C/c2ccccc2[N+](=O)[O-])C1 (stereo not shown),-42.6
18,CCOC(=O)N1CCN(Cc2nc(N)nc(Nc3ccc(Oc4ccccc4)cc3)n2)CC1,-36.8
19,O=C(O)C(=O)O.c1ccc(COc2ccc(OCCCCN3CCCCC3)cc2)cc1,-46.8
20,Cc1cc(C(=O)CN2CCN(CC(=O)Nc3cccc(F)c3)CC2)c(C)n1C1CC1,-7.82
21,CN1CCN(C(=O)/C(=C/c2ccc(F)cc2)NC(=O)c2ccccc2)CC1,-80.8
22,COC(=O)C1=C(C)N(C)C(C)=C(C(=O)OC)C1c1ccc(F)c(Br)c1,6.36

row,SMILES,"hERG current change (%, negative = inhibition) at 1uM [%]"
1,COc1ccc(C2c3ccc(O)cc3Oc3ncn(Cc4ccccc4)c(=N)c32)cc1OC (stereo not shown),-0.742
2,Cc1ccccc1NC(=O)CN1CCN(C(=O)c2ccco2)CC1,5.5
3,COc1ccc(C(=O)c2coc3ccc(O)c(CN4CCCCC4)c23)cc1,-61.4
4,CN1CCN(C(=O)/C(=C/c2cccc([N+](=O)[O-])c2)NC(=O)c2ccccc2)CC1,-46.5
5,OCCNc1c2c(nc3ccccc13)CCCC2,-15.9
6,COc1ccc(-c2cc(-c3cccs3)nc(OC)c2C#N)cc1OC,24.6
7,COc1ccc2c(c1)N1CCN=C1N2C.Cl,5.26
8,CCOC(=O)C1CCN(C(=O)c2sccc2Cl)CC1,12.5
9,O=C(OCC(=O)N(C1CCCCC1)C1CCCCC1)c1ccco1,9.71
10,CCn1c(/C=C/N(C(C)=O)c2ccccc2)[n+](CC)c2ccc(Cl)cc21.[I-],5.77
11,CC(NC(=O)CCC(=O)N1CCCCCC1)c1ccccc1 (stereo not shown),16.8
12,CCCCn1c(CCNC(=O)CC)nc2ccccc21,0.197
13,Cc1cccc(NC(=O)c2cc3c(=O)n4ccccc4nc3n(CC(C)C)c2=N)c1,-52.2
14,COc1ccc(CN2CCNC(=O)C2CC(=O)NCCc2nc(C)c3c(n2)CCC3)cc1C (stereo not shown),32.9
15,CC(C(=O)N1CCN(c2ccccc2)CC1)N1C(=O)C2CC=CCC2C1=O (stereo not shown),10.3
16,Cn1c(CCN2CCN(c3ccccn3)CC2)nc2cc(NS(=O)(=O)c3ccc(Cl)cc3)ccc21,-69.2
17,O=C(NCc1ccccn1)/C(=N/O)c1ccccc1,9.34
18,C=CCC(=O)N(CC)CC1CCCN(CCc2cccc(F)c2)C1 (stereo not shown),-17.6
19,CSc1ccc(C(=O)C2CCCN(Cc3cccc4nccnc34)C2)cc1 (stereo not shown),-82
20,O=C(NCCc1ccccc1)/C(=C\c1ccccc1)NC(=O)c1ccco1,9.3
21,Cn1c(CSCc2ccc(Cl)c(Cl)c2)nnc1SCC(=O)Nc1nccs1,2.81
22,COc1ccc(OC)c(C(=O)c2coc3ccc(O)c(CN(C)C)c23)c1.Cl,9.87

row,SMILES,"hERG current change (%, negative = inhibition) at 1uM [%]"
1,CCNc1nnc(-c2ccc(C)cc2)o1,9.37
2,Brc1ccc(-c2cn3c(n2)CCc2ccc4cccnc4c2-3)cc1,10.5
3,CCOC(=O)N1CCN(Cc2nc(N)nc(Nc3ccc(OCC)cc3)n2)CC1,-56
4,COc1ccc(-c2nc(NCCCN(C)C)c3ccccc3n2)cc1.Cl,3.72
5,CC1CCc2c(sc3ncnc(NCCN4CCOCC4)c23)C1 (stereo not shown),-13.1
6,CCc1ccc(NC(=O)c2cnc3scc(C)n3c2=O)cc1,4.58
7,C=C(C)Cn1c(SCC#N)nc2ccccc2c1=O,3.85
8,CCCOC(=O)c1ccc(NC(=O)/C=C/c2cccs2)cc1,7.88
9,COc1ccc(OCC(O)Cn2c(=N)n(Cc3ccccc3)c3ccccc32)cc1.Cl (stereo not shown),-76.6
10,Cn1c(Cn2nnc3ccccc32)nnc1SCC(=O)Nc1nccs1,10.6
11,CCN(CC)S(=O)(=O)c1ccc(Cl)c(C(=O)Nc2nncs2)c1,15.1
12,OCCC1CN(Cc2cnc(-c3ccccc3)s2)CCN1Cc1ccccc1 (stereo not shown),1.93
13,O=C(c1ccc(OC2CCN(CCc3ccccc3)CC2)cc1)N1CCCC1,-1.63
14,Brc1ccc(CSc2ccc3nnc(-c4ccccn4)n3n2)cc1,-12.7
15,COc1cccc(-c2nc(CS(=O)(=O)CC(=O)NCCCN3CCN(C)CC3)c(C)o2)c1,11.2
16,CCOC(=S)SCC(=O)Nc1nc(-c2ccccc2)cs1,29.9
17,Cc1c(C(=O)OC2CCCCC2)sc2nc[nH]c(=O)c12,16
18,COc1ccccc1NCC(=O)N/N=C/c1cccnc1,4.49
19,CCN(CC)CCCNC(=O)CNC(=O)c1nn(-c2ccc(OC)cc2)c(=O)c2ccccc12,17.5
20,CN1C(=O)CSc2ccc(NC(=O)Nc3ccccn3)cc21,8.01
21,Cc1cccn2c(=O)c3cc(C(=O)NCCN4CCOCC4)c(=N)n(Cc4cccnc4)c3nc12,9.95
22,CCCCc1cc(=O)oc2cc(C)cc(OCC(=O)NCc3ccncc3)c12,-73.8

row,SMILES,"hERG current change (%, negative = inhibition) at 1uM [%]"
1,CC(C)(C)C1CCC(OC(=O)CN2CCCCC2)CC1 (stereo not shown),2.3
2,O=[N+]([O-])c1ccc(N2CCCCC2)cn1,13.9
3,CCCCOP(=O)(OCCCC)C(O)c1ccc(N(C)C)cc1 (stereo not shown),12.5
4,CCn1cc(C(=O)N2CCC3(CC2)OCCO3)c(=O)c2cc(S(=O)(=O)N3CCCC3)ccc21,15.9
5,COc1ccc(C(=O)C2CCCN(Cc3nc4ccccc4nc3C)C2)cc1OC (stereo not shown),-83.3
6,O=C(Cc1ccccc1)NC1CCN(C(=O)NCc2ccccc2)CC1,-8.61
7,CCOc1cc(NC(=S)NCCCN2CCOCC2)c(OCC)cc1NC(=O)c1cccc(F)c1,-0.782
8,CSc1ccc(CN2CCC(Oc3cccc(C(=O)N4CCCC4)c3)CC2)cc1,-36.7
9,COc1cc2c(cc1OC)C(=O)Cc1ccc3c(c1CN(C)CC2)OCO3,-39.4
10,CCCCCCS(=O)[C@H]1CS(=O)(=O)C[C@@H]1S(=O)CCCCCC (stereo partly shown),-25.8
11,CN(C)Cc1c(O)ccc2occ(C(=O)c3ccc(F)cc3)c12,-57.5
12,Cc1ccc2[nH]c(=O)c(CN(CCCN(C)C)C(=O)Nc3ccc(Cl)cc3)cc2c1,-62.7
13,O=C(Nc1ccnn1C1CCN(C/C=C/c2ccccc2)CC1)c1ccccc1Cl,-92.1
14,O=P(O)(CCc1ccccc1)C(O)c1ccccc1 (stereo not shown),5.09
15,COc1ccc(N2C(=O)CC(NC34CC5CC(CC(C5)C3)C4)C2=O)c(OC)c1 (stereo not shown),8.85
16,COc1cccc(CN2CCCC(CNC(=O)c3ccc(F)cc3)C2)c1OC (stereo not shown),-12.6
17,Cc1ccc2c(c1)NC(=O)C(CC(=O)NCCN(CC(C)C)CC(C)C)O2 (stereo not shown),0.19
18,CN1CCCCc2c1nc1ccccc1c2N.O=C(O)c1cncc(Br)c1,-79.7
19,O=C1c2ccccc2C(=O)C1c1ccnc2ccccc12,11.7
